Screen size: about 320,000 compounds; about 1,300 (0.41%) were called active. For the sample, actives were picked, then their nearest neighbours and some compounds at random. A number with no mark means an inactive call.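 How the source made its calls: active means percent inhibition above the average of all tested compounds plus 3 SD, set per screening campaign (cut at about 16% in these data); inactive means the rest.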
Molecular target: Insulin-degrading enzyme (Homo sapiens) (UniProt P14735)
Test: human IDE inhibitors in live cells, primary screen, fluorescence polarization, HEK cells, FAbetaB substrate (AID 434962);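 further: IDE supplied by intact live HEK cells; FP after avidin binding of uncleaved biotin substrate so inhibition keeps polarization high; 0% = DMSO wells and 100% = 60 µM reference IDE inhibitor Ii1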
Conditions: FAbetaB cleavage, at 5.59 µM, hits give high values

Chain of Insulin-degrading enzyme (Homo sapiens) (P14735 whole entry, looked up): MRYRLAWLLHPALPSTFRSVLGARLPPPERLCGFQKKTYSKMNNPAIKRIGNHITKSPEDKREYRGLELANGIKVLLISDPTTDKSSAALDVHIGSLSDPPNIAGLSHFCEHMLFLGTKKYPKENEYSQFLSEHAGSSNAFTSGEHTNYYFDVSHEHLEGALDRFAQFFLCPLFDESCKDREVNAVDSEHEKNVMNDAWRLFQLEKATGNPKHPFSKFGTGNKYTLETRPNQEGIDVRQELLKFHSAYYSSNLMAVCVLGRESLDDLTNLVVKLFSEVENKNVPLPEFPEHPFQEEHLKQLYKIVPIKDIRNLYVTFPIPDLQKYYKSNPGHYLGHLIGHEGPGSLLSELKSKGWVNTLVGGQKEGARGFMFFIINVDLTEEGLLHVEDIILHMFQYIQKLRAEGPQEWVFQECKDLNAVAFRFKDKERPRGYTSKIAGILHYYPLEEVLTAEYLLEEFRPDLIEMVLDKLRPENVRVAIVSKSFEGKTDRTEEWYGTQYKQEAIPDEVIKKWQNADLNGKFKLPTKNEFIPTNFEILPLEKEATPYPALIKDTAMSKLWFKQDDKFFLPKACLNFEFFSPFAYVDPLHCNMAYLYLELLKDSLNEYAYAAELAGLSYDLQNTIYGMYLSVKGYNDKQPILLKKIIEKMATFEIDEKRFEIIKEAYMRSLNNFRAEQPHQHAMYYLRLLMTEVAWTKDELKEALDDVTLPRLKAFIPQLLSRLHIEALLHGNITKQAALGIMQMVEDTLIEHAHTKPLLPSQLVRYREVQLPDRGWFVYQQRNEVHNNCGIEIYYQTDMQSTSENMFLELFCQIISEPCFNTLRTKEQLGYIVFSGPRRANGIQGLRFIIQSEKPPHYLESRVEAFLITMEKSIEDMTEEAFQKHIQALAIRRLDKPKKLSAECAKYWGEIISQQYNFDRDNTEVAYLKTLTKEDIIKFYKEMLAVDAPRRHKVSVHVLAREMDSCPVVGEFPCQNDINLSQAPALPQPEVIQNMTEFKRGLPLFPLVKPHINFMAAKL

Row | SMILES | inhibition
1 | Cc1cccc(-n2c(Cc3cc(=O)[nH]c(=O)[nH]3)nnc2SCC(=O)Nc2cccc(C(F)(F)F)c2)c1 | 18.2% (active)
2 | CC(=O)Nc1ccc(S(=O)(=O)N2CCN(CCCOc3cc(C)ccc3C)CC2)cc1 | -1.56%
3 | CCCn1c(N)c(C(=O)CSc2nc3ccccc3c(=O)n2-c2ccc(OC)cc2)c(=O)[nH]c1=O | -10.9%
4 | CCN(CC(=O)Nc1c(F)cccc1F)C(=O)C1CCC1 | -0.82%
5 | Cc1ccc(CSCC(=O)N(C)CC(=O)Nc2cccc(F)c2)cc1 | 5.39%
6 | O=Cc1c(Nc2ccccc2Cl)nc2ccccn2c1=O | -3.69%
7 | O=C(COC(=O)CCOc1ccccc1)Nc1cc(S(=O)(=O)N2CCCCC2)ccc1Cl | 5.23%
8 | C/C(=C/c1ccccc1)C(=O)N1CCN(c2ccccc2)CC1 | -2.17%
9 | CCOC(=O)Cn1c(=O)oc2cc(S(=O)(=O)N(C)Cc3ccco3)ccc21 | 3.15%
10 | O=[N+]([O-])c1c(NCCO)cc(Sc2nc3ccccc3s2)c2nonc12 | 21.8% (active)
11 | Fc1ccc2[nH]c3c(N4CCSCC4)ncnc3c2c1 | 17.6% (active)
12 | O=C(Cn1[nH]c(=O)c2ccccc2c1=O)Nc1cccc(-c2nnc3n2CCCCC3)c1 | 7.74%
13 | O=C(CCc1nnc(Cc2ccc3c(c2)OCO3)o1)NCCc1ccccc1Cl | 0.48%
14 | CN(C)CCCNC(=O)/C=C/c1ccc(OCc2c(F)cccc2Cl)cc1 | 5.4%
15 | COc1ccc(C(=O)Nc2nc(-c3ccc(S(=O)(=O)N4CCOCC4)cc3)cs2)cc1 | 24.5% (active)
16 | CCC(C)(C)NC(=O)CN(C(=O)CCC(=O)Nc1nccs1)c1ccc2c(c1)OCO2 | -1.66%
17 | Cn1ncc2c(N3CCCCC3)nc(NCCCO)nc21 | 4.87%
18 | O=C(C1CCN(S(=O)(=O)Cc2ccccc2)CC1)N1CCCc2ccccc21 | 0.11%
19 | FC(F)(F)c1ccc2c3n(nc2c1)CCN=C3c1ccc(Cl)cc1 | 1.01%
20 | COc1ccccc1-c1n[nH]c2c1[C@H](C)CC[C@H]2C(C)C | 0.94%
21 | CC1(C)Cc2cccc(OCC(=O)N3CCN(c4ccc([N+](=O)[O-])cc4)CC3)c2O1 | 18.8% (active)
22 | O=C(/C=C/c1ccc2c(c1)OCCO2)c1ccc(O)cc1 | -0.89%
23 | COC(=O)c1ccc(/C=C/c2c(-c3ccc(OC)cc3)sc3ccccc23)cc1 | 1.82%

Row | SMILES | inhibition
24 | CC(C)OCCCNC(=S)N1CCC(C(=O)c2ccc3c(c2)OCCO3)CC1 | 7.22%
25 | O=C(Nc1sc2c(c1C(=O)O)CCC2)c1ccccc1F | -2.01%
26 | CC(C)OCCCNc1ncnc2c1[nH]c1ccc(F)cc12 | 27.3% (active)
27 | O=C(/C=C/c1ccc(N2CCOCC2)cc1)c1ccccc1 | 20.5% (active)
28 | C=CCOc1cccc(C2C(C(=O)c3ccc(C)o3)=C(O)C(=O)N2CCCn2ccnc2)c1 (stereo unspecified) | 1.55%
29 | COc1ccc(-c2[nH]ncc2/C=N/NC(=O)c2cc(Br)ccc2O)c(OC)c1 | 1.62%
30 | CCN(CC(=O)NCc1ccc(F)cc1)S(=O)(=O)c1ccc(Cl)s1 | 7.4%
31 | Cc1ccc2c(c1)c1ncn(CCC3=CCCCC3)c(=O)c1n2C | 4.46%
32 | Cc1c(C)c2ccc(OCC(=O)N3CCC(C(=O)O)CC3)c(C)c2oc1=O | 9.3%
33 | CCCCN(C(=O)CSCC(=O)Nc1ccc(OC)cc1)c1c(N)n(CCC)c(=O)[nH]c1=O | -1.31%
34 | CC(=O)N1CCSc2ccc(S(=O)(=O)N3CCC(C)CC3)cc21 | 2.25%
35 | CN(C)c1ccc(/C=C2\NC(=S)N(Cc3ccccc3)C2=O)cc1 | 99.8% (active)
36 | N#C/C(=C/c1ccc(N2CCCCC2)o1)C(=O)NCCc1c[nH]c2ccccc12 | 151% (active)
37 | Cc1ccccc1CSc1nnc(-c2ccccc2)c(=O)[nH]1 | 0.38%
38 | COc1ccccc1N(CC(=O)Nc1ccc(C(F)(F)F)cc1)S(C)(=O)=O | -2.79%
39 | COc1ccc(N=C(C)c2sc3ccccc3c2O)cc1 | 41.2% (active)
40 | Cc1cc(Cl)ccc1OCCCC(=O)Nc1cccc(-n2cnnn2)c1 | 6.2%
41 | CN(C)c1ccc(C=C2C(=O)OC3(CCCC3)OC2=O)cc1 | 0.68%
42 | COCCNC(=O)/C(C#N)=C/c1cccc(OCc2ccccc2)c1 | 3.27%
43 | N#C/C(=C(/O)COc1cccc2ccccc12)c1nc2ccccc2[nH]1 | -1.21%
44 | Cc1cccc(C)c1NC(=O)COC(=O)c1ccccc1O | 3.87%
45 | Cc1nnc2n1N=C(c1ccc3c(c1)NC(=O)CO3)CS2 | 4.61%
46 | CNC(=O)c1ccsc1NC(=O)c1ccc(S(=O)(=O)N2CCOCC2)cc1 | 6.05%
